# Screening results as filed in PubChem BioAssay.
# Hits are enriched below; roughly 1.7% of the tested compounds scored in any of these assays.
# Vc quorum ag: induces V. cholerae light production without autoinducers; V. cholerae BH1578 lux reporter, luminescence, 6 h; activation, % at 18.7 µM; 0.16% of 350,000 active; AID 588436; in the data active means activation mostly above about 9.7%, no sharp cut-off; inconclusive means no clear call, values can overlap the other calls; inactive means mostly below about 3.7%
# PfHsp40 rescue: rescue of PfHsp40-mediated yeast toxicity; growth rescue, % at 12.5 µM; S. cerevisiae expressing PfHsp40, growth rescue, ATP luminescence; 0.68% of 340,000 active; in the data active means growth rescue above about 28%, passing the limit was not always enough; inconclusive means no clear call, values can overlap the other calls;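 further: yeast W303a lacking pdr1 and pdr3 grown in galactose medium; growth measured after three days at 30 °C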
# MazEF act: activators of E. coli MazEF toxin-antitoxin RNase; P0AE70; FAM/BHQ RNA-DNA oligo cleavage fluorescence, 5 h; activation, % at 20 µM; 0.32% of 350,000 active; in the data active means activation above about 50%
# Target sequence (P0AE70 whole entry, looked up): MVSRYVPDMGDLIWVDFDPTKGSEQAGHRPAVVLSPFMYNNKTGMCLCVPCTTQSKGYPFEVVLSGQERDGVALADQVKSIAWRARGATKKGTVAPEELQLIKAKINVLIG
# BJeLR lethal: BJeLR cell viability loss | 0.17% of 300,000 active | BJeLR (HRASV12) viability, CellTiter-Glo ATP luminescence, 48 h | AID 1554 | inhibition, % (test concentration not listed); in the data active means inhibition above about 50%; inconclusive means no clear call, values can overlap the other calls
# DUSP3 inh: inhibitors of human VHR1 phosphatase (DUSP3); P51452; recombinant VHR phosphatase, pNPP absorbance; inhibition, % at 13.3 µM; 0.52% of 290,000 active; AID 1654; in the data active means inhibition above about 50%
# Target sequence (P51452 whole entry, looked up): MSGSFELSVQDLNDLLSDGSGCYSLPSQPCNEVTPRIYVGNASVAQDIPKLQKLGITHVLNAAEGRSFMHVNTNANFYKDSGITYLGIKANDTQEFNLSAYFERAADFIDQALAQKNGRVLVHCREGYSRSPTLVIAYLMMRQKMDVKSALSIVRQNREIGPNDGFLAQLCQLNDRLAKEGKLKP
# 3CLpro inhibitor: SARS-CoV 3CLpro protease inhibition; P0C6X7; recombinant SARS-CoV 3CLpro, quenched FRET peptide cleavage; inhibition, % at 6 µM; 0.14% of 290,000 active; AID 1706; in the data active means inhibition above about 12%
# Starred values were filed as active, the others as inactive; i = inactive; ? = inconclusive; nt = no result shown; + = active, no number.
SMILES,Vc quorum ag,PfHsp40 rescue,MazEF act,BJeLR lethal,DUSP3 inh,3CLpro inhibitor
Oc1ccccc1-c1cc(-c2ccc3c(c2)OCCO3)n[nH]1,i,476*,11,12,22,3
c1ccc(NC2=Nc3cccc4cccc2c34)cc1,0,1,5,-10,16,-2
O=C(Nc1ccccc1Oc1cccnc1)C1CCCN(Cc2ccccc2O)C1 (configuration not stated),0,1,2,1,6,4
CC1(C(=O)NCC2CC2)CCN1C(=O)C1(c2ccc(Cl)cc2)CC1 (configuration not stated),i,nt,nt,nt,nt,nt
N#C/C(=C(/O)c1ccco1)c1nc2ccccc2s1,-1,-1,-9,0,-26,0
O=C(N/N=C/c1coc2ccccc2c1=O)c1ccccc1,0,0,-11,-1,19,4
Cc1cccc(-n2nnnc2SCC(=O)NCC2CCCO2)c1 (configuration not stated),-1,1,-17,15,0,1
COc1ccccc1NC(=O)COC(=O)c1c(NC(C)=O)sc(C)c1C,-1,nt,6,nt,nt,nt
CC(C)(C)NC(=O)CSc1nnc(-c2ccco2)n1Cc1ccco1,i,-2,0,0,7,4
Cn1ncc(N=Cc2c(O)ccc3ccccc23)c1C(=O)Nc1cccc(Cl)c1,2,1,360*,-3,-7,3
Cn1cnc([N+](=O)[O-])c1Sc1ncnc2nc[nH]c12,0,1,-4,69*,30,5
COc1cc(CCC(=O)N2CCN(c3ccc([N+](=O)[O-])cc3)CC2)cc(OC)c1OC,i,1,3,8,57*,-3
COc1cccc(C(=O)NNC(=O)c2cccnc2)c1,0,0,3,3,60*,-8
COC(=O)c1cc(C)nc2c1C(=O)C(=O)C=C2N1CCOCC1,0,0,-9,10,54*,3
CC1(C(=O)NS(=O)(=O)c2ccccc2)CCN1C(=O)Cc1cc(F)ccc1F (configuration not stated),i,nt,nt,nt,nt,nt
CC(Oc1ccccc1F)C(=O)NNC(=O)CCS(=O)(=O)c1ccccc1Cl (configuration not stated),i,-1,-1,5,nt,nt
CC(C)(C)C(=O)NCc1ccc(C(=O)CSc2nnc3n2CCCCC3)s1,-5,nt,0,nt,nt,nt
Cc1nc(NC(=O)CN2CCN(c3ccccc3F)CC2)sc1C(=O)N(C)C,-1,0,3,11,57*,-2
Cc1cccc(Nc2nc(-c3ccc(O)cc3O)cs2)n1,i,121*,27,-1,9,-3
O=C(c1cc([N+](=O)[O-])ccc1N1CCOCC1)N1CCN(c2ccccc2)CC1,0,1,nt,56*,14,-1
C(=N\Nc1nc2ccccc2[nH]1)/c1ccc2c(c1)OCCO2,-1,1,-15,16,-1,6
Cc1sc(NC(=O)COc2ccccc2)c(C#N)c1C,i,2,3,3,1,0
CC(C)[C@H](CN1CCC[C@H]1CN1C(N)=NC[C@@H]1Cc1ccccc1)N1C[C@@H](Cc2ccccc2)N(CCc2ccc(Cl)c(Cl)c2)C1=N,i,35*,-32,nt,nt,nt
Cn1nnnc1N=N/C(=N/Nc1ccccc1)c1ccccc1,-1,234*,2,66*,-18,2
COc1cc(/C=N\Nc2nc3ccccc3[nH]2)cc(OC)c1OC,0,0,5,5,17,-2
SMILES,Vc quorum ag,PfHsp40 rescue,MazEF act,BJeLR lethal,DUSP3 inh,3CLpro inhibitor
O=S(=O)(NCC1CCCO1)c1ccc(Br)cc1 (configuration not stated),i,35*,2,-4,13,0
CC(C)c1ccc2c(c1)C(c1cccs1)=NNC(c1ccncc1)=N2,0,-1,5,21,8,0
COC(=O)C1=C(c2ccc(S(C)(=O)=O)cc2)C[C@@H]2CC[C@H]1N2C(=O)N1CCCCC1,-1,78*,4,5,nt,nt
Cc1nc2ccc(NC(=O)COc3cccc(F)c3)cc2s1,i,242*,-1,0,6,2
COc1ccc(C(=O)/C=C2/Sc3cc4c(cc3N2C)OCO4)cc1,0,?,-11,-11,26,-6
O=C(OC1CCCCC1)c1ccc2c(c1)C1C=CCC1C(C(=O)O)N2 (configuration not stated),nt,nt,nt,nt,87*,1
C/C(=N\NS(C)(=O)=O)c1ccccc1,17*,?,1,-3,21,-2
COc1ccc(/C=C2\SC(=S)N(CCC(=O)Nc3ccc(C(=O)O)cc3)C2=O)cc1OC,-8,-1,-37,-5,57*,-2
COc1cccc2sc(N(CCCN(C)C)C(=O)c3ccc(S(=O)(=O)N4CCc5ccccc5C4)cc3)nc12,-1,-1,-28,1,2,-4
COc1ccc(-c2[nH]n(-c3ccc([N+](=O)[O-])cc3)c(=O)c2C=NCc2ccc(F)cc2)cc1,0,0,81*,-7,-2,5
Cc1cccc(/C=N/NC(=O)c2cc(Br)ccc2OCc2ccccc2)n1,0,0,125*,-2,18,-3
Cc1ccc(C(=O)Nc2ccc(Br)cc2)cc1S(=O)(=O)Nc1ccccn1,-1,1,125*,-5,-13,-3
COc1ccccc1N=Cc1c(C)[nH]n(-c2ccc(C)cc2C)c1=O,i,58*,9,-1,10,5
O=[N+]([O-])c1ccccc1N/N=C\c1ccccc1Cl,i,-1,6,72*,-5,-3
CC1=NN(c2ccccc2)C(=O)/C1=C/c1cc(C)n(C2CC2)c1C,-1,0,77*,1,13,-3
COc1cccc(NC(=O)CCNC(=O)C2CCN(S(=O)(=O)c3ccc(F)cc3)CC2)c1,0,0,8,11,-4,-2
Nc1ccc(Nc2ccccc2)c(S(=O)(=O)O)c1,-4,41*,2,22,10,2
O=c1oc2c(O)c(O)cc3c(=O)oc4c(O)c(O)cc1c4c23,-1,152*,8,nt,nt,-5
O=C(Nc1ccccc1)/C(=C\c1cccs1)NC(=O)c1ccccc1,-3,-2,7,6,0,-1
Cc1noc(C)c1C(=O)Nc1cccc2ncccc12,0,1,-3,-8,53*,0
Cc1cccc(N2CCN(C(=O)c3ccc(Cl)c(S(=O)(=O)N4CCc5ccccc5C4)c3)CC2)c1C,0,0,-7,7,59*,-3
COc1cc(C(CC(=O)Nc2ccc(Cl)cn2)N2Cc3ccccc3C2=O)cc(OC)c1OC (configuration not stated),0,nt,-4,-1,27,-1
